# In PubChem BioAssay (NCATS):
# Results filed as inconclusive are left out. A number with no mark means an inactive call. Calls of active or inactive are those of the source. The call rests on the fitted dose curve; in most records, active means well fitted inhibition curve with a large enough effect; inconclusive means small, poorly fitted or top-dose-only effect; inactive means flat fitted curve, though single readings scatter.
# Test system: CRL-7250
# Assay: Cytotoxic Profiling of Annotated Libraries Using Quantitative High-Throughput Screening (AID 1296008); further: nearly all actives have a fitted effect of over 60% in size
# Conditions: Five cell lines viability, CellTiter-Glo ATP luminescence, 48-72 h; max response: stronger effect = lower value
# Summary of the method: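 Cells exposed to compounds for 48 or 72 hr at 37 degrees Celsius. Viability read as ATP-coupled luminescence with CellTiter-Glo after 10 min at room temperature.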
# On the % scale 0 is the no-effect control and ±100 the full control effect; potency means the concentration at half of the fitted maximal effect.
Structure (SMILES),Potency,outcome,max response [%]
CC(C)(O)Cn1c(NC(=O)c2ccc(-c3cn[nH]c3)s2)nc2cc(CN3CCOCC3)ccc21,1.66 µM (active),–,–
C[C@@H]1C(=O)O[C@H]2CC34[C@H]5C[C@@H](C(C)(C)C)C36[C@H](OC(=O)[C@@H]6O)O[C@@]4(C(=O)O5)[C@]21O (stereo partly drawn),–,inactive,–
C=CC(=O)Nc1cccc(Nc2nc(NC3CCC(N(C)C)CC3)nc3c2ncn3C(C)C)c1 (stereo not drawn),0.59 µM (active),–,–
O=C1NC(O)CCN1[C@@H]1O[C@H](CO)[C@H](O)[C@H]1O (stereo partly drawn),–,–,-71.1
CC1=C(C(=O)Nc2cc3cn[nH]c3cc2F)C(c2ccc(Cl)cc2F)N=C(c2ccnc(Cl)c2)N1 (stereo not drawn),–,–,-26.3
N#Cc1ccc(COC[C@H]2O[C@@H](n3c(NCc4ccc(Cl)c(Cl)c4)nc4c(N)ncnc43)[C@@H](O)[C@@H]2O)cc1,–,–,-5.8
N#Cc1cc(NC(=O)Nc2nnc(-c3ccncc3)s2)ccc1-c1cn[nH]c1,–,–,-3.75
Cc1cnc(NC(=O)Nc2cc(Br)c(C)cc2OC[C@@H]2CNCCO2)cn1,–,–,-18.7
N#CNC(=NCCCCCCOc1ccc(Cl)cc1)Nc1ccncc1,–,–,-103
COc1ccc(C[C@@H](C)[C@@H](C)Cc2ccc(OC)c(OC)c2)cc1OC,3.32 µM (active),–,–
CCc1nc(-c2cccc(C)c2)c(-c2ccnc(NC(=O)c3ccccc3)c2)s1,–,inactive,–
N#CC(=C(O)c1ccc(Cl)cc1Cl)c1nc2cc(Cl)ccc2c(=O)[nH]1,–,–,-6.32
CN(C)CC[C@H](c1ccc(Cl)cc1)c1ccccn1,–,inactive,–
